A structure can be active in one record and inactive in another. Calls of active or inactive are those of the source. How the source made its calls: active means hit-call score of the fitted dose curve at least 0.9, where 1 is the maximum; inactive means score below 0.9.
Experiments:
[1] = target: Transcription factor E2F1 (Homo sapiens) (UniProt Q01094); experiment: ATG_E2F_CIS: Attagene CIS-FACTORIAL HepG2 Assay for human E2F Transcription Factor 1 (AID 2282935); conditions: HepG2 Attagene cis-reporter, E2F reporter RNA transcripts; actives raise or lower the signal
In short: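 Gain or loss of reporter transcript, fitted against DMSO, reflects E2F1-driven transcription. Transiently transfected HepG2 dosed 24 h before RNA isolation. Quantified by fluorescent RT-PCR products separated by capillary electrophoresis.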

[2] = ATG_E_Box_CIS: Attagene CIS-FACTORIAL HepG2 Assay for human Enhancer Box (E-box) (AID 2282936); conditions: HepG2 E-box cis-reporter transcription, actives raise or lower the signal
In short: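 E-box-driven reporter transcripts measured in transiently transfected HepG2 after 24 h exposure: RNA reverse-transcribed, PCR-amplified, fluorescently labelled, digested and resolved by capillary electrophoresis. Gain or loss relative to DMSO.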

[3] = ATG_M_61_CIS: Attagene CIS-FACTORIAL HepG2 Assay for M61 Transcription Factor (Internal Marker) (AID 2282937); conditions: HepG2 Attagene CIS-FACTORIAL M61 internal marker reporter; actives raise or lower the signal
In short: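 Readout is reporter mRNA by RT-PCR, fluorescent primer extension and capillary electrophoresis, with gain or loss fitted relative to DMSO. Transfected HepG2 cells carrying endogenous-TF-driven cis reporters were exposed to chemicals for 24 hours.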

[4] = ATG_EGR_CIS: Attagene CIS-FACTORIAL HepG2 Assay for human Early Growth Response 1 (EGR1) (AID 2282938); conditions: HepG2 Attagene CIS-FACTORIAL EGR reporter mRNA; actives raise or lower the signal
In short: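 After 24 h compound exposure, RNA from reporter-transfected HepG2 cells was reverse-transcribed, PCR-amplified, fluorescently labelled and resolved by capillary electrophoresis. EGR1 reporter transcript changes, up or down, were fitted against DMSO, reflecting endogenous transcription-factor activity.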

[5] = ATG_M_19_CIS: Attagene CIS-FACTORIAL HepG2 Assay for M19 Transcription Factor (Internal Marker) (AID 2282939); conditions: HepG2 Attagene CIS-FACTORIAL M19 internal marker reporter; actives raise or lower the signal
In short: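 HepG2, MRTU transient transfection, 24 h dosing. Total RNA → RT-PCR → 6-FAM primer extension → HpaI digest → CE fluorescence. Bidirectional curve fit, DMSO negative control.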

[6] = ATG_ERE_CIS: Attagene CIS-FACTORIAL HepG2 Assay for Estrogen Response Element (ERE) (AID 2282940); conditions: HepG2 ERE cis-reporter, Attagene RNA transcript; actives raise or lower the signal
In short: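 After a 24 h chemical treatment, RNA from reporter-transfected HepG2 cells is reverse-transcribed, PCR-amplified and fluorescently labelled. Fragments separated by capillary electrophoresis give reporter signal; DMSO serves as negative control.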

[7] = ATG_Ets_CIS: Attagene CIS-FACTORIAL HepG2 Assay for human Erythroblast Transformation Specific (ETS) (AID 2282941); conditions: HepG2 ETS cis-reporter transcription, actives raise or lower the signal
In short: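 Bidirectional fit versus DMSO of reporter mRNA signal, detected by RT-PCR and capillary electrophoresis in HepG2 cells transiently transfected with cis-element reporters and dosed 24 h.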

[8] = target: Hepatocyte nuclear factor 3-beta (Homo sapiens) (UniProt Q9Y261); experiment: ATG_FoxA2_CIS: Attagene CIS-FACTORIAL HepG2 Assay for human Forkhead box A2 (FOXA2) (AID 2282942); conditions: HepG2 cis-reporter transcription factor activity, 24 h; actives raise or lower the signal
In short: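 Endogenous transcription factor activity is captured via cis-element-driven reporter transcripts in transfected HepG2. Total RNA taken at 24 h post-dosing; labelled RT-PCR products resolved by capillary electrophoresis. Gain or loss fitted versus DMSO.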

[9] = ATG_FoxO_CIS: Attagene CIS-FACTORIAL HepG2 Assay for human Forkhead box O (FoxO) (AID 2282943); conditions: HepG2 Attagene cis-reporter, FoxO element, mRNA; actives raise or lower the signal
In short: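 HepG2, transient MRTU transfection (cis element, endogenous TFs). Dose 24 h. TriZol RNA → oligo(dT) RT → PCR → 6-FAM primer extension → HpaI cut → CE. Gain/loss vs DMSO.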

[10] = ATG_GATA_CIS: Attagene CIS-FACTORIAL HepG2 Assay for human GATA Binding Protein (AID 2282944); conditions: HepG2 GATA cis-element reporter, Attagene multiplex mRNA; actives raise or lower the signal
In short: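 Cells: HepG2, transiently transfected with cis-regulated reporter transcription units. Exposure: 24 h. Detection: RT-PCR plus capillary electrophoresis of FAM-labeled fragments. Analysis: bidirectional, DMSO as baseline.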

Measured: AC50

Hepatocyte nuclear factor 3-beta (Homo sapiens), sequence (Q9Y261 whole entry, looked up): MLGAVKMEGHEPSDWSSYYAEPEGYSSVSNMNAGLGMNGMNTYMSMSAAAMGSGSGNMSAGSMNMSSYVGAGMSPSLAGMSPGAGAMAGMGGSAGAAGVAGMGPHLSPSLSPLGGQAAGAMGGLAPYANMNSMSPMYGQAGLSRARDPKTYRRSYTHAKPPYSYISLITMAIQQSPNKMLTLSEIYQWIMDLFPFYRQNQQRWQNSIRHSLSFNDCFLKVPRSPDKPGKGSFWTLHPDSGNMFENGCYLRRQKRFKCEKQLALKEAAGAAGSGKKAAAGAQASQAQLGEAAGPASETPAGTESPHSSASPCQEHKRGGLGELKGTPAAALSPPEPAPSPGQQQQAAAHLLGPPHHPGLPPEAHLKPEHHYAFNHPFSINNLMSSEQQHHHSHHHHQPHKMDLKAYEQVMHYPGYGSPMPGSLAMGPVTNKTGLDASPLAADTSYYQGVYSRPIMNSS
Transcription factor E2F1 (Homo sapiens), sequence (Q01094 whole entry, looked up): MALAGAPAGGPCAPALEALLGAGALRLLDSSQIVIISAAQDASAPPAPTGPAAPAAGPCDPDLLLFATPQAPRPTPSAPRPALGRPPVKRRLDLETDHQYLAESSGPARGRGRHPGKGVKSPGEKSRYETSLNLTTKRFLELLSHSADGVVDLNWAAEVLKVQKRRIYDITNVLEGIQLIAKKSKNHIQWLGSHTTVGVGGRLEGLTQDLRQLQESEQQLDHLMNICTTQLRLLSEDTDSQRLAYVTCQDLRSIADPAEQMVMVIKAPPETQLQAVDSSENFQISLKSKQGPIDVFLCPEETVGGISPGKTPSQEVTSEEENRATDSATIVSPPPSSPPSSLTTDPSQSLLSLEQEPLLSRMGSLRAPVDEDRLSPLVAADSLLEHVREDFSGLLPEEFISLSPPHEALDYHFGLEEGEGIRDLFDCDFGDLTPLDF

CCN(CC)C(=O)SCc1ccc(Cl)cc1
active: [4] 23.5 µM
inactive: all other assays above

O=S1OCC2C(CO1)C1(Cl)C(Cl)=C(Cl)C2(Cl)C1(Cl)Cl (stereo not given)
active: [6] 1.72 µM
inactive: all other assays above

O=C(O)C(F)(F)C(F)(F)C(F)(F)C(F)(F)C(F)(F)C(F)(F)C(F)(F)F
not listed: [6]
inactive: all other assays above

CCCN(CCOc1c(Cl)cc(Cl)cc1Cl)C(=O)n1ccnc1
not listed: [6]
inactive: all other assays above

C[C@H]1[C@H](c2ccc(Cl)cc2)SC(=O)N1C(=O)NC1CCCCC1
active: [1] 20.9 µM | [4] 15.4 µM
inactive: all other assays above

N#CN
inactive: all assays above

CCOc1nc(NC)nc(NC(=O)NS(=O)(=O)c2ccccc2C(=O)OC)n1
inactive: all assays above

CNC(=O)/C=C(\C)OP(=O)(OC)OC
inactive: all assays above

O=C(O)CCCOc1ccc(Cl)cc1Cl
not listed: [6]
inactive: all other assays above

CC(C)N(C(=O)COc1nnc(C(F)(F)F)s1)c1ccc(F)cc1
active: [7] 15.6 µM
inactive: all other assays above

CCOCN(C(=O)CCl)c1c(C)cccc1CC
inactive: all assays above

CCC(C)(NC(=O)c1cc(Cl)c(C)c(Cl)c1)C(=O)CCl (stereo not given)
inactive: all assays above

COc1cc(OC)nc(NC(=O)NS(=O)(=O)c2cc(NC=O)ccc2C(=O)N(C)C)n1
inactive: all assays above

CCS(=O)(=O)c1cccnc1S(=O)(=O)NC(=O)Nc1nc(OC)cc(OC)n1
not listed: [6]
inactive: all other assays above

CCC(C)(C)C(=O)OC1=C(c2ccc(Cl)cc2Cl)C(=O)OC12CCCCC2
active: [7] 1.69 µM
inactive: all other assays above

CCOC1Oc2ccc(OS(C)(=O)=O)cc2C1(C)C (stereo not given)
inactive: all assays above

CCCN(CCC)c1c([N+](=O)[O-])cc(C(F)(F)F)cc1[N+](=O)[O-]
inactive: all assays above

O=C(NC(=O)c1c(F)cccc1F)Nc1ccc(OC(F)(F)C(F)OC(F)(F)F)c(Cl)c1 (stereo not given)
inactive: all assays above

COC(=O)c1ccccc1S(=O)(=O)NC(=O)Nc1nc(C)nc(OC)n1
active: [9] 75.5 µM
inactive: [1] | [2] | [3] | [4] | [5] | [7] | [8] | [9] | [10]

CC(C)OC(=O)Nc1cccc(Cl)c1
active: [4] 94.5 µM
inactive: all other assays above

CCC(C)Nc1c([N+](=O)[O-])cc(C(C)(C)C)cc1[N+](=O)[O-] (stereo not given)
active: [6] 5.96 µM
inactive: all other assays above

OCCOc1ccccc1
inactive: all assays above

O=C(O)COc1ccc(Cl)cc1Cl
not listed: [6]
inactive: all other assays above

CC1(C)C(C=C(Cl)Cl)C1C(=O)OC(C#N)c1ccc(F)c(Oc2ccccc2)c1 (stereo not given)
inactive: all assays above

COc1nn(CSP(=S)(OC)OC)c(=O)s1
active: [6] 24.8 µM
inactive: all other assays above

CC(C)(C)C(O)C(Oc1ccc(Cl)cc1)n1cncn1 (stereo not given)
inactive: [1] | [2] | [3] | [4] | [5] | [7] | [8] | [9] | [10]
active: [8] 16.9 µM

COP(=O)(OC)OC=C(Cl)Cl
active: [4] 14.4 µM
inactive: all other assays above

C#CCN1C(=O)COc2cc(F)c(N3C(=O)C4=C(CCCC4)C3=O)cc21
inactive: all assays above

Source: PubChem BioAssay (EPA / NIEHS)
